Results: PubChem BioAssay AID504332 (National Center for Advancing Translational Sciences (NCATS), 2011)
About 31,000 (8.9%) of roughly 350,000 compounds were called active. Inconclusive results (about 15%) are left out. Calls come from the whole dose curve; as a rule, active = well fitted inhibition curve with a large enough effect; inconclusive = small, poorly fitted or top-dose-only effect; inactive = no such curve, though single readings can be large or run the other way. Shown is part of a subset that was picked to be rich in actives.

target: Histone-lysine N-methyltransferase EHMT2 (Homo sapiens) (UniProt Q96KQ7); assay: qHTS Assay for Inhibitors of Histone Lysine Methyltransferase G9a; conditions: G9a H3K9 monomethylation, AlphaScreen, 2 h; series mostly up to 59 µM; activity, negative = inhibition: at the top concentration; note: nearly all actives have a fitted effect of over 75% in size
Procedure, shortened: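 Signal arises when biotinylated H3K9 peptide, once monomethylated, bridges streptavidin donor and antibody-captured acceptor beads. Enzyme at 20 nM was preincubated 15 min with test compounds; peptide 500 nM and SAM 20 uM then reacted for 2 h.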
% is set by controls: 0 for no effect and ±100 for the full control effect; potency is the fitted concentration of half-maximal effect.

Histone-lysine N-methyltransferase EHMT2 (Homo sapiens), sequence (Q96KQ7 913-1193 limits assumed): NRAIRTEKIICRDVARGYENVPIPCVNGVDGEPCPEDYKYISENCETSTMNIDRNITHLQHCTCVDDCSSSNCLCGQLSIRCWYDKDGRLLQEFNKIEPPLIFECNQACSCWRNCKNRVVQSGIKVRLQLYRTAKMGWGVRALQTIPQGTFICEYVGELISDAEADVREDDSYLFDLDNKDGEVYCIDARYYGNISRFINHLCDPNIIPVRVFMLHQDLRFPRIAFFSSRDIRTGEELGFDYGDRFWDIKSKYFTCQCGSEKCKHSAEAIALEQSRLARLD

activity, negative = inhibition, inactive:
COC(=O)c1ccc(OCC(=O)NC(C)(C)C)cc1 4.75% [at 102 µM]
CCc1cccc(CC)c1NC(=O)Cn1c(=O)c(-c2cc(C)ccc2NC(C)=O)nc2ccccc21 -7.86%
Cc1ccc(F)cc1NC(=O)CSCc1c(C)noc1C 28% [at 12.7 µM]
COCCn1c(C)cc(C(=O)COC(=O)CNC(=O)c2ccco2)c1C 26.7%
CCCn1nc(NC(=O)C(C)C)c2cc3cc(OC)ccc3nc21 7.96% [at 102 µM]
Cc1cc(C)n2nc(C(=O)OC(C)C(=O)c3cc(C)c(C)cc3C)nc2n1 (stereo not given) 20.5% [at 0.501 µM]
O=C(c1ccccc1)c1cc(-c2ccccn2)c(N2CCOCC2)s1 -7.68% [at 102 µM]
CCCCN(CC)C(=O)c1c[nH]c2ccc(S(=O)(=O)Nc3cccc(OC)c3)cc2c1=O -23.6%
Cn1c(SCC(=O)c2ccc(F)cc2)nnc1-c1ccccn1 -4.42% [at 102 µM]
O=C(NCCCN1CCOCC1)c1cc(-c2ccc(Cl)cc2)on1 16.3%
O=C(CSc1nnc(Nc2ccccc2)s1)Nc1cccnc1Cl -22.7% [at 102 µM]
Cc1ccnc(NC(=O)CCNS(=O)(=O)c2ccc(C)c(C)c2)c1 52.3% [at 102 µM]
Cc1ccccc1OCCSc1nc2ccc(NC(=O)c3ccco3)cc2s1 -0.195%
COc1ccc2cc(C(=O)NCC3CCCO3)[nH]c2c1 (stereo not given) 20.9% [at 102 µM]
CCCCc1ccc(NC(=S)NCCCN2CCOCC2)cc1 31.4% [at 12.7 µM]
CC1CN(C(=O)c2ccccc2NS(=O)(=O)c2cccc([N+](=O)[O-])c2)CC(C)O1 (stereo not given) 18.8%
Cn1c(-c2ccco2)nc2cc3ccccc3cc21 8.95% [at 0.0925 µM]
CN(C)/C=C1/C(=O)Nc2ccccc21 -2.73% [at 12.7 µM]
Cc1oc2ncnc(N3CCOCC3)c2c1C(=O)NCCc1ccccc1 -7.19%
CCc1cccc(NC(=O)c2cnc(N3CCOCC3)c3ccccc23)c1 12.6%
CCOc1ccc(CNC(=O)c2cccc(Nc3nc4ccccc4n4nnnc34)c2)cc1OC 7.41%
OC(c1ccc(Cl)cc1)C(CN1CCOCC1)c1ccccc1 (stereo not given) -30.5% [at 2.33 µM]
Cc1ccc(C(=O)C(C)OC(=O)Cc2n[nH]c(=O)c3ccccc23)cc1C (stereo not given) 13.1% [at 2.33 µM]
O=C(O[C@H]1[C@H](Cc2ccccc2)NS(=O)(=O)[C@H]2C[C@@H]3C=C[C@]12O3)c1ccc([N+](=O)[O-])cc1 -6.93% [at 2.33 µM]
Cc1csc2nc(COC(=O)c3cccc(N(C)C)c3)cc(=O)n12 3.53% [at 2.33 µM]
COC(=O)c1ccc(NCC(=O)N2CCCCCC2)cc1 55% [at 102 µM]
COc1c(C)cccc1C(=O)Nc1cc(Cl)ccc1N1CCOCC1 -5.78% [at 12.7 µM]
Cc1ccccc1Nc1nc(N)nc(COC(=O)CCC(=O)c2ccc(F)cc2)n1 -37.6% [at 102 µM]
Cc1nn(-c2ccc(N3CCCCC3)nn2)c(C)c1CCC(=O)NCc1ccccc1F 10.5%
Cc1c(Cl)cccc1NC(=O)N1CCN(C(=O)c2nsc3ccccc23)CC1 5.81%
COc1ccc(C(C#N)(CC(=O)O)c2cnccn2)cc1OC (stereo not given) 3.29% [at 2.33 µM]
CN(C(=O)CSc1nnnn1-c1ccccc1)C1CCCCC1 3.58% [at 102 µM]
Cc1ccc(-n2c(CNc3ccc(F)cc3)nnc2SCC(=O)N2CCOCC2)cc1 -3.9%
CCCCNC(=O)CSc1nnc(-c2ccco2)n1C -12.7%
CC(C)(C)OC(=O)N1CCC(c2c(C(=O)NCCc3ccsc3)cnn2-c2ccc(F)cc2F)CC1 -1.68%
Nc1nc(SCC(=O)Nc2ccc(Cl)c([N+](=O)[O-])c2)n[nH]1 -3.46% [at 12.7 µM]
O=C(COC(=O)c1cc(S(=O)(=O)N2CCOCC2)ccc1Cl)NCCc1ccccc1 -2.95% [at 12.7 µM]
COc1ccc(Nc2nnc(C)c3ccccc23)cc1 -4.39% [at 102 µM]
Cc1oc2ncnc(N3CCCCC3)c2c1C(=O)N1CCN(c2cccc(Cl)c2)CC1 -29.8%
COC(=O)[C@]1(C)N[C@H](c2ccc(-c3ccc(Cl)c(Cl)c3)cc2)[C@@H]2C(=O)N(C)C(=O)[C@@H]21 12.5% [at 2.33 µM]
Cc1cc(C)c(NC(=O)CS(=O)CC(=O)Nc2cccnc2)c(C)c1 (stereo not given) -1.56% [at 102 µM]
CCc1ccccc1NC(=O)CN(C)C(=O)COc1ccc(C)nc1[N+](=O)[O-] 23%
Cc1csc(NC(=O)CSc2ccc(-c3ccc(F)cc3)nn2)n1 -4.33% [at 102 µM]
CCc1nn(CCCC(=O)NCc2ccccc2OC)c(=O)c2cc3occc3n12 9.29%
C/C(=N\Nc1ncc(Cl)cc1Cl)c1ccc(S(=O)(=O)NCc2ccco2)cc1 -15.6%
Cc1ccc(-c2nn(CCC(=O)Nc3ccc(Cl)c(Cl)c3)c(=O)c3ccccc23)cc1 5.97%
CC(C)(C)SCCSC1=CC(=O)CC(c2ccccc2)C1 (stereo not given) 64.4% [at 102 µM]
Cc1nc2ccccn2c(=O)c1NC(=O)c1cccs1 2.42% [at 102 µM]
Oc1ccc(-n2nnnc2SCc2c(F)cccc2Cl)cc1 5.84% [at 102 µM]
CCOC(=O)C1=C(COC(=O)[C@H](C)NS(=O)(=O)c2ccccc2F)NC(=O)NC1C (stereo not given in full) 20.6% [at 2.33 µM]
CCc1c(C)nc(N)n2c(SCC(=O)NC3CCCCC3)nnc12 -19.6% [at 102 µM]
COc1ccccc1N1CCN(C(=O)c2ccc(NC3=NC4CS(=O)(=O)CC4S3)cc2)CC1 (stereo not given) 18.8% [at 102 µM]
CCCCC(=O)OC1=CN(Cc2ccccc2)S(=O)(=O)c2ccccc21 111%
COc1ccc(C(C)(C)C)cc1NC(=O)CCN1C(=O)C2CCCCC2C1=O (stereo not given) -24.5% [at 12.7 µM]
Cc1ccc2[nH]c(C)c(CCNC(=O)NC3CCCCC3)c2c1 3.69% [at 102 µM]
O=C(c1cc2ccccc2o1)N1CCN(S(=O)(=O)c2ccc(Cl)s2)CC1 0.973% [at 2.33 µM]
CCN(CC)S(=O)(=O)c1ccc2c(c1)N(CC(=O)NCC(C)c1ccccc1)C(=O)CO2 (stereo not given) -7.99%
CCN(CC)C(=O)C(=O)c1cn(CC(=O)NCc2ccc3c(c2)OCO3)c2ccccc12 27.8% [at 12.7 µM]
CC(C)N1C(=O)C2C(C(=O)NC3CCCCC3)C3C=CC2(O3)C1C(=O)NC1CCCC1 (stereo not given) -8.2%
O=C(Nc1cccc(C(F)(F)F)c1)c1cc(Br)cc(Br)c1O -37% [at 12.7 µM]
Cc1cccc(CCNC(=O)c2ccc3c(c2)nc2n3CCC(C)C2)c1 (stereo not given) 2.69%
Cc1ccc(N(Cc2cc3ccccc3[nH]c2=O)C(=O)c2cccs2)cc1 -5.43%
CCCSc1nc2sc3c(c2c(=O)n1-c1cccc(Br)c1)CC(C)(C)OC3 -29.5%
CCC(C)(C)n1nnnc1C(c1ccccc1OC)N1CCSCC1 (stereo not given) -7.71%
CCc1cccc(NC(=O)c2cc(-c3ccccc3)n[nH]2)c1 -26.5%
CC(=O)Nc1cccc(NC(=O)c2c(-c3ccccc3)noc2C)c1 10.1% [at 12.7 µM]
CC(=O)NC12CC3CC(C1)CC(C(=O)N1CCN(C(=O)c4ccco4)CC1)(C3)C2 25.3%
Cc1ccc(C)c(S(=O)(=O)N2CCN(CC(=O)Nc3ccc([N+](=O)[O-])cc3)CC2)c1 -2.86%
CS(=O)(=O)c1sc2nc(-c3ccccc3)cc(-c3ccccc3)c2c1N 6.2%
Cc1ccc(OCCC(=O)Nc2ccc(S(=O)(=O)Nc3nccs3)cc2)cc1 15% [at 12.7 µM]
Cc1ccc(S(=O)(=O)N2CCCCC2)cc1NC(=O)c1cccnc1 -32.3% [at 102 µM]
CC(C)(C)C(=O)NCCCNc1ccc([N+](=O)[O-])cc1 -3.86%
Cc1nn(C(=O)c2c(F)cccc2F)c(C)c1S(=O)(=O)N1CCOCC1 8.64%
COc1cccc(C(=O)NNC(=O)c2cccc(F)c2)c1 4.31% [at 102 µM]

Potency, active:
COC(=O)c1[nH]c2ccccc2c1NC(=O)CN1CCCc2ccccc21 44.7 µM
Cc1ccc(-c2cnc(NCc3ccc(C(C)C)cc3)n2C)cc1 2.82 µM
COc1ccc(C2NC(=S)NC3=C2CCc2ccccc23)cc1OC (stereo not given) 0.631 µM
Cc1ccc(S(=O)(=O)C(C#N)c2nc3ccccc3nc2N2CCCC2)cc1C (stereo not given) 2.82 µM
NC(=O)CC[C@@H]1NC(=O)[C@H](CO)NC(=O)c2cc([N+](=O)[O-])cc(I)c2NCC[C@@H](C(N)=O)NC1=O 10 µM
CCOCc1nnc(NC(=O)CCS(=O)(=O)Cc2ccccc2)s1 79.4 µM
Cc1nc2ccccc2c(C)c1C(=O)c1ccc(F)cc1 50.1 µM
O=C(CSc1ccc(-c2ccco2)nn1)NCc1ccc2c(c1)OCO2 31.6 µM
O=C(NCCCO)C(=O)Nc1c2c(nn1-c1ccccc1)CSC2 10 µM
CCCn1c(=S)[nH]c2ccc(C(F)(F)F)cc21 11.2 µM
O=C1C(c2[nH]c3ccccc3c2O)=Nc2ccccc21 5.01 µM
COc1ccc(NC(=O)CSc2nnc(-c3ccccc3F)n2C2CC2)cc1S(N)(=O)=O 44.7 µM
O=C(Oc1ccccc1C(=S)N1CCCCC1)c1cc([N+](=O)[O-])cc([N+](=O)[O-])c1 3.55 µM
CCn1cc(CN2CCN(CC(C)(C)C)C(CCO)C2)c2ccccc21 (stereo not given) 50.1 µM
COc1ccc(-n2c(-c3ccc(OC)c(OC)c3)n[nH]c2=S)cc1 5.62 µM
S=c1[nH]nc(-c2ccncc2)n1/N=C/c1ccccc1Cl 1.41 µM
